Each structure is given as a SMILES string. The panel holds about 83,000 compounds, 20% with a hit somewhere; the sample as a whole holds those more often.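 Step 1: grow cells in 96-well plates. Step 2: add test compound at a single concentration. Step 3: incubate 48 h. Step 4: record percent growth.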 Values without a mark were called inactive. Active and inactive are the calls of the source. How the source made its calls: active means growth percent below 10; inactive means the rest.

This assay concerns HL-60(TB) leukemia. In words: NCI-60 one-dose screen, 48 h (100 = growth as untreated, 0 = no growth, -100 = all killed). Conditions: 10 µM unless noted.
`CCCCCCCCSC1=CC(=O)C(OC)=C(OC)C1=O`: the growth was -10.5% (active).

As for `Cc1ccc2nc(NC(=O)CSc3nc(-c4ccccc4)c(C#N)c4nnnn34)sc2c1`, the growth is 99.5%.

As for `CN1C2C=CC(=O)C1C1C(=O)N(c3ccccc3)C(=O)C12` (stereo not given), the growth was 55.7%.

As for `CCOC(=O)c1c2c(n3ccc(NC(=O)CCN(CC)CC)cc13)C(=O)c1ncccc1C2=O`, the growth is -48.5% (active).

Take `COC(=O)[C@H]1Cc2c([nH]c3ccccc23)[C@H](c2ccc3c(c2)OCO3)N1`: the growth was 98.6%.

For `CC/C=C/C/C=C/C/C=C/C/C=C/C/C=C/C/C=C/CCC(=O)Nc1ccn([C@@H]2O[C@H](CO)[C@@H](O)C2(F)F)c(=O)n1`, the growth was -16.1% (active).

`COc1ccc(OC)c(-c2cn3nc(-c4c[nH]c5ccc(Br)cc45)sc3n2)c1`: the growth is 86.3%.

As to `C=C[C@H]1C[C@@H]2C[C@@H]3[C@H]4C/C=C\C(=O)NCCCC5NC(=O)C(=C(O)/C=C/[C@@H]4CC(=O)[C@H]3[C@@H]2[C@H]1C)C5=O` (stereo not given in full), the growth was -76.5% (active).

Turning to `O=C1c2ccccc2NC(c2cn(-c3ccccc3)nc2-c2cccs2)N1Cc1ccccc1` (stereo not given), the growth was -6.57% (active).

In the case of `O=c1[nH]c(=O)n(C2C[C@H](O)[C@@H](CO)O2)cc1C(F)(F)F` (stereo not given in full), the growth was 85.8%.

On to `CC(C)=C(NC(=O)c1ccccc1)C(=O)O`, for which the growth was 110%.

With `CNC(=O)c1cc(Oc2ccc(NC(=O)c3[nH]c(SC)nc3-c3ccc(F)cc3)cc2)ccn1`, the growth was 78.6%.

With `N#Cc1c(N)n(CCNC(=O)c2ccccc2)c2nc3ccccc3nc12`, the growth is 34.5%.

As to `Cc1nc2sc(C(=O)Nc3cccc4ccccc34)c(N)c2cc1C(=O)c1ccccc1`, the growth was -50.6% (active).

As to `Nc1cc2nc3ccccc3oc-2cc1=O`, the growth is 16.2%.

Regarding `CN(C)CCOC(=O)Nc1ccccc1Cl`, the growth was 112%.

Take `Cc1ccccc1C(=O)c1ccccc1C(=O)O`: the growth is 106%.

In the case of `COc1cc2c(cc1OC)C(Sc1ccc(Cl)cc1)c1c(nc(N)c(C#N)c1N)O2` (stereo not given), the growth is -25.1% (active).

Turning to `CCOC(=O)c1sc(-c2ccc(OS(=O)(=O)c3cccs3)c(C=O)c2)nc1C`, the growth is -34.1% (active).

Turning to `Nc1n[nH]c2cccc(C#Cc3cccc(NC(=O)c4ccc(N5CCOCC5)c(C(F)(F)F)c4)c3)c12`, the growth was 2.04% (active).

For the molecule `CNC1=C([N+](=O)[O-])C(c2ccc(OC)cc2)C(C#N)=C(c2cccs2)O1` (stereo not given), the growth was 99.5%.

Consider `C[C@H]1[C@H]2C3=CC[C@@H]4[C@@]5(C)C/C(=C/c6ccco6)C(=O)C(C)(C)[C@@H]5CC[C@@]4(C)[C@]3(C)CC[C@@]2(C(=O)N2CCOCC2)CC[C@@H]1C`, for which the growth is 14.7%.

`CC[C@H](C)[C@@H](C(=O)OC)n1cc(CNC(=O)[C@@H](Cc2ccccc2)NC(=O)OCc2ccccc2)nn1`: the growth is 104%.

Regarding `O=C(O)CCCc1ccccc1`, the growth was 109%.

On to `CN1CCN(C(=O)c2cc(-c3ccc4ncnc(N5CCc6cc(F)c(Cl)cc65)c4c3)cnc2N)CC1`, for which the growth was -32.5% (active).

On to `CC(=O)N(O)c1ccc(/C=C/c2ccccc2)cc1`, for which the growth is 23.4%.

For `COc1ccc(-c2cn3ccnc3c(-c3ccc4ncn(C5CCCCC5)c4c3)n2)cc1`, the growth is 1.36% (active).

`N#C/C(Sc1nc2sc3c(c2c(=O)n1Cc1ccccc1)CCCC3)=C1/SC=C(c2ccc(Cl)cc2)N1c1ccccc1`: the growth is 84.3%.

`CC1=NOC(=O)/C1=C\c1ccc(O)cc1`: the growth is 105%.

Take `CC(C)(C)CC(N)=O`: the growth is 120%.

Regarding `COC(=O)[C@]12CC[C@@H](C(C)=O)[C@@H]1[C@H]1CC[C@@H]3[C@@]4(C)C/C(=C/c5cccnc5)C(=O)C(C)(C)[C@@H]4CC[C@@]3(C)[C@]1(C)CC2`, the growth was -2.67% (active).

On to `CCN(CC)CCCC(Cc1ccccc1)Nc1c2ccc(Cl)cc2nc2ccc(OC)cc12` (stereo not given), for which the growth is 19.5%.

Turning to `Clc1ccc(/C=C/c2nc(Nc3ccc(Cl)cc3)c3ccccc3n2)cc1`, the growth is 102%.

Take `CC(C)(C)c1ccc(OCCOC(=O)CBr)cc1`: the growth was 75.2%.

Consider `O=[N+]([O-])c1ccc(O)c2ncccc12`, for which the growth was -4.85% (active).

As to `COc1ccc(Cc2cc(-c3ccccc3C)n[nH]c2=O)cc1`, the growth is 92.4%.

Take `O=c1[nH]c2c(ccc3cnccc32)c2c1CCC2`: the growth is 13.4%.

For `Cc1cc(C)c(C#N)c(SCC(=O)c2sc3c(C#N)c(C)cc(C)[n+]3c2[O-])n1`, the growth was -39.3% (active).

For `COc1ccc(-c2nn(-c3cccc(Cl)c3)cc2/C=C2\C(=N)N(c3ccccc3)N=C2N)cc1`, the growth is 9.27% (active).

Turning to `COc1ccc(Cn2cc3c(c2-c2ccccc2)CC(C)(C)c2cnoc2-3)cc1`, the growth was 16.7%.

The values above are taken from PubChem BioAssay (NCI).
